# Measurements published in the supplement of paper PMC11219838.
# Unmarked numbers belong to inactive results.
# Tests used:
# Conditions in all cases: 60 µM; 5 days; temperature: 20 °C
# Meloidogyne hapla J2 = assay: proportion of mobile M. hapla J2 relative to DMSO control (fraction of DMSO control); higher = more viable, less nematicidal, active = 0.7 or less
# In short: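 Compound was pinned to 60 µM final (0.6% v/v DMSO) into 96-well wells, each holding about 25 M. hapla J2 in distilled water. Plates were sealed and shaken for 5 days at 20 °C and 200 rpm, then given 2 µL 1 M NaOH per well. Microscopic mobility scores were normalised to the mean of the plate's own DMSO wells, eight per plate, with two biological replicates averaged.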
# [1] = system: Caenorhabditis elegans dauer (daf-2(e1370)); assay: proportion of mobile C. elegans dauer larvae relative to DMSO control (fraction of DMSO control); higher = more viable, less nematicidal, active = 0.63 or less; extreme values may be limits of the assay
# In short: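 The proportion of mobile worms, relative to DMSO wells, was scored by dissection microscope and averaged over two biological replicates. Worms were C. elegans dauers, about 20 per well in liquid NGM in 96-well plates, generated from synchronized larvae on MYOB plates with E. coli OP50 at 25 °C for 48 h. They were treated with compound pinned to 60 µM final (0.6% v/v DMSO) and kept in sealed plates shaken at 200 rpm for 5 days at 20 °C.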
# Ditylenchus dipsaci = assay: proportion of mobile D. dipsaci (mixed stage) relative to DMSO control (fraction of DMSO control); higher = more viable, less nematicidal, active = 0.86 or less; extreme values may be limits of the assay
# In short: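 Mobility values are relative to DMSO controls and are averages of two biological replicates. For each well of a 96-well plate, about 20 D. dipsaci worms, grown on pea plants in Gamborg B-5 agar and funnel-extracted into water, were dispensed in distilled water. Plates received pinned compound at 60 µM final with 0.6% v/v DMSO and were sealed and shaken at 200 rpm for 5 days at 20 °C before 2 µL 1 M NaOH was added and mobile worms were scored by microscope.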
Structure (SMILES),proportion of mobile M. hapla J2 (Meloidogyne hapla J2),proportion of mobile C. elegans dauer larvae [1],proportion of mobile D. dipsaci (Ditylenchus dipsaci)
Clc1ccc(-c2nnc(SCc3ccccc3)o2)c(Cl)c1,0.957,1,1
c1csc(-c2nnc(-c3cccs3)o2)c1,0.754,0.786,0.769 (active)
Cc1ccccc1OCc1nc(-c2ccc(F)cc2)no1,0.909,1,1
Cc1ccc(-c2nc(-c3cccnc3)no2)c(C)c1,1.1,0.0769 (active),1
COc1ccc(Cl)cc1NC(=O)CSc1nnc(-c2ccc(Br)cc2)o1,1.03,1,1
O=C(CSc1nnc(-c2ccccc2)o1)Nc1ccccc1F,0.85,1,1
Clc1cc(Br)ccc1OCc1nc(-c2ccncc2)no1,0.953,0.929,1
CCOc1ccccc1-c1nc(-c2cccc(C)c2)no1,0.982,1,1
CCCCc1ccc(-c2nc(-c3cccnc3)no2)cc1,0.977,1,1
COc1cccc(-c2nnc(SCC(=O)Nc3ccccc3)o2)c1,1.03,1,1
O=C(Nc1ccccc1-c1nc(-c2ccncc2)no1)c1cccc(Cl)c1,1.04,1,1
Cc1ccc(-c2nnc(SCC(=O)Nc3cc(C)c(C)cc3Br)o2)cc1,0.792,1,1
O=C(CSc1nnc(-c2ccco2)o1)Nc1ccc(Br)cc1,1.05,1,1
COc1cccc(-c2noc(CSc3ccc(Cl)cc3)n2)c1,1.03,1,1
CCOc1nc(-c2ccc(C)cc2)ccc1-c1noc(-c2ccc(F)cc2)n1,0.829,1,1
O=C(Nc1ccccc1-c1nc(-c2cccnc2)no1)c1cc2ccccc2o1,0.919,1,0.9
O=C(Nc1ccc(-c2noc(-c3ccccn3)n2)cc1)c1cccc(Cl)c1,0.87,1,1

Structure (SMILES),proportion of mobile M. hapla J2 (Meloidogyne hapla J2),proportion of mobile C. elegans dauer larvae [1],proportion of mobile D. dipsaci (Ditylenchus dipsaci)
CC(C)C(=O)Nc1ccccc1-c1nc(-c2cccnc2)no1,0.935,1,1
COc1cccc(-c2nc(-c3ccc(F)cc3)no2)c1,0.862,1,1
CCN(C(=O)CSc1nnc(-c2ccncc2)o1)c1ccccc1,0.965,1,1
COc1cccc(-c2noc(COc3cc(C)ccc3C)n2)c1,0.873,1,1
Clc1cc(Cl)c(OCc2nc(-c3ccncc3)no2)cc1Cl,0.713,1,1
Cc1cccc(-c2noc(-c3ccc(F)cc3)n2)c1,0.642 (active),1,1
Brc1ccc(-c2noc(-c3cccs3)n2)o1,0.7 (active),0.5 (active),1
COc1ccccc1NC(=O)c1ccccc1-c1nc(-c2ccccc2F)no1,1.02,1,1
O=C(Nc1ccccc1-c1nc(-c2cccnc2)no1)c1cccc(Cl)c1,0.837,1,1
CCOc1ccc(-c2nc(-c3cccnc3)no2)cc1OCC,0.906,1,1
c1cncc(-c2noc(COc3cccc4ccccc34)n2)c1,0.991,1,1
COc1nc(-c2ccc(C)cc2)ccc1-c1noc(-c2ccc(F)cc2)n1,0.925,1,1
COC(=O)c1ccc(CSc2nnc(-c3ccncc3)o2)cc1,0.999,1,1
COc1ccc(Cl)cc1-c1noc(COc2ccccc2)n1,0.953,1,1
COc1nc(C)ccc1-c1noc(-c2ccc(F)cc2)n1,0.992,1,1
COc1ccc(Cl)cc1-c1noc(COc2ccccc2C)n1,0.977,1,1
